# Shown are actives, neighbours in structure and some others; about 2.1% of the full set was active somewhere.
# MsrA act = activators of bovine methionine sulfoxide reductase A; purified bovine MsrA, absorbance read-out; activation, % at 10.6 µM; hit rate 0.3% among 360,000; AID 602163; in the data active means activation above about 7.5%
# SMARCA2 activ = SMARCA2 function activation, primary screen; MG213 cells, MMTV-luciferase reporter, dexamethasone, overnight; activation, % at 9.1 µM; hit rate 1% among 370,000; AID 652017; in the data active means activation above about 7.8%
# ABCB6 inh 2 = human ABCB6 transporter inhibition. Q9NP58. K562-ABCB6 porphyrin accumulation, flow cytometry, 1 h; hits give low values. fluorescence ratio to DMSO, % at 10 µM. hit rate 0.19% among 360,000. AID 602162;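 active means fluorescence ratio to DMSO below 75%, the collection mean minus 3 SD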;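 further: signal is porphyrin accumulated inside mitochondria; lower ratio means ABCB6 inhibition with less porphyrin fluorescence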
# MsrA inh = inhibits bovine methionine sulfoxide reductase A; AID 651718; hit rate 0.75% among 360,000; purified bovine MsrA, absorbance read-out; inhibition, % at 15.5 µM
# MsrA inh confirm = bovine MsrA inhibition, confirmed | shares compounds with MsrA inh | purified bovine MsrA, absorbance read-out | inhibition, % at 15.5 µM | hit rate 41% among 2,300 | AID 651822;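 further: coupled to thioredoxin reductase with NADPH and selenocystamine and DMSO as substrate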
# Numbers stand for hits; i = inactive; nt = no result shown. Unless noted, no stated cut-off is given here; in the data, active means inhibition above about 4.5%; inactive means the rest.
SMILES,MsrA act,SMARCA2 activ,ABCB6 inh 2,MsrA inh,MsrA inh confirm
CCCn1c(=O)c(C(=O)OCC)c(O)c2cc(Br)ccc21,i,i,i,i,nt
CCn1cc(C(=O)N2CCN(c3ccc(C(C)=O)cc3)CC2)c2cc(OC)c(OC)cc2c1=O,i,i,i,6.5,i
O=C(Nc1ccccc1)c1ccc(=O)n(Cc2ccc(F)c(F)c2)c1,i,i,i,i,nt
COc1ccc(NC(=O)/C=C/c2ccc(Br)o2)cn1,i,i,i,5.3,i
Cc1cc(C)c2c3c(sc2n1)C(c1cccc(F)c1)C(C#N)=C(N)O3 (stereo not drawn),i,i,i,10.2,i
COC(=O)[C@]12C[C@H](CC(=O)NCC3CCCCC3)C(=O)N(Cc3cccc4ccccc34)C1=C[C@H](COCc1ccccc1)O[C@@H]2C,nt,i,nt,nt,nt
O=C(CC(=O)c1ccccc1)c1ccccc1,i,i,i,i,nt
CCOC(=O)[C@]12CCCC=C1N(Cc1ccc(OC)cc1)C(=O)[C@@H]2CC(=O)N1CCN(C(=O)C2CC2)CC1,nt,i,nt,nt,nt
Cc1c(N=Nc2ccc(O)cc2)c(=O)n(-c2ccccc2)n1C,i,i,i,5.2,i
COc1ccc(/C=C(/C#N)C(=O)Nc2ccc(C)cc2C)cc1C(=O)O,i,i,i,7.0,6.1
COCCCNC(=O)C[C@H]1C[C@@]2(C(=O)OC)C(=C[C@H](C(C)C)O[C@@H]2C2CC2)N(CCC2=CCCCC2)C1=O,nt,i,nt,nt,nt
Cc1cc(Cl)ccc1OC(C)C(=O)OCC(=O)Nc1ccc2[nH]c(=O)[nH]c2c1 (stereo not drawn),i,i,i,i,nt
CCOC(=O)c1sc(NC(=O)CN2CCCC2)c(C(=O)OCC)c1C,i,i,i,i,nt
CCOC(=O)[C@]12CCCCC/C=C\1N(Cc1ccc(OC)cc1)C(=O)[C@H]2CC(=O)N1CCCCC1,nt,i,nt,nt,nt
CC(=O)c1ccc(N2CCN(C(=O)c3ccc(Cn4c(=S)[nH]c5ccc(N6CCOCC6)cc5c4=O)cc3)CC2)cc1,i,i,i,5.0,4.8
N/C(=N\N=C\c1ccc2c(c1)OCO2)c1nonc1N,i,i,i,7.3,i
COc1ccc(/C=C(/C#N)C(=O)Nc2ccccc2C)cc1C(=O)O,i,i,i,5.6,i
COCCn1c(=NC(=O)c2cc(Cl)sc2Cl)sc2cc(S(N)(=O)=O)ccc21,i,i,i,i,nt
Oc1ccc(/C=N/NC(=S)N/N=C/c2ccc(O)cc2)cc1,i,i,i,6.4,7.2
CCOC(=O)[C@@]12CCC3=C1N(CCC3)C(=O)[C@H](CC(=O)N1CCSCC1)C2,nt,i,nt,nt,nt
CCNc1nc(NCC)nc(N/N=C/c2ccc(N(C)C)cc2)n1,i,i,i,6.5,4.9
CCCC[n+]1c(-c2ccc(Cl)cc2Cl)csc1Nc1ccccc1,i,i,i,i,nt
Cc1ccc(-c2nnc(SCC(=O)Nc3ccc(Oc4ccccc4)cc3)n2-c2ccc(Cl)cc2)cc1,nt,i,nt,nt,nt
Cc1nc2cc(C(=O)N3CCN(C(=O)C(Cl)Cl)CC3)ccc2n1C1CCCC1,nt,i,nt,nt,nt
COc1cc(/C=N\NC(=O)c2sc(N)nc2C)cc(OC)c1OC,i,i,i,7.0,5.2
SMILES,MsrA act,SMARCA2 activ,ABCB6 inh 2,MsrA inh,MsrA inh confirm
Cc1ccc(Sc2ccc([N+](=O)[O-])cc2[N+](=O)[O-])nc1,i,i,i,4.8,i
CCOC(=O)C1=CCN(S(=O)(=O)c2ccc(Cl)cc2)C1c1cccc(Cl)c1 (stereo not drawn),nt,i,nt,i,nt
CCOc1cccc(Nc2cc3n(c(=O)n2)CCc2cc(OC)c(OC)cc2-3)c1,i,i,i,i,nt
CCOC(=O)N1CCC(Nc2c(-c3ccc(C)cc3)c(=O)c2=O)CC1,i,i,i,4.9,i
COc1cccc(C2C(C(=O)c3ccco3)=C(O)C(=O)N2CCCN2CCOCC2)c1OC (stereo not drawn),i,i,i,4.7,i
CCC(C)c1ccccc1NC(=O)COC(=O)C1=NN(c2ccccc2)C(=O)CC1 (stereo not drawn),i,i,i,38.9,30.1
COC(=O)[C@H](CC(C)C)N(CCCc1cn(Cc2ccc(C)cc2)nn1)S(=O)(=O)c1ccc(F)cc1Br,nt,i,nt,nt,nt
N#C/C(=C\c1ccncc1)c1nc2ccccc2o1,i,i,i,i,nt
Cc1cccc(C)c1-n1nnnc1-c1nc2cc3ccccc3cc2[nH]c1=O,i,i,i,i,nt
O=[N+]([O-])c1cc(/C=N/Nc2nc3ccccc3[nH]2)c(O)cc1O,nt,i,nt,5.7,5.0
COc1cc2c(cc1OC)CN(c1ccc([N+](=O)[O-])cc1C#N)CC2,i,i,i,i,nt
C(=C\c1ccccc1)/C=N/Nc1nc2ccccc2[nH]1,i,i,i,i,nt
NC(=N\N=Cc1ccco1)/C(N)=N/N=Cc1ccco1,i,i,i,4.8,6.4
O=C(N/N=C/c1c[nH]c2ccccc12)c1[nH]c2ccc(Br)cc2c1-c1ccccc1,i,i,i,5.1,i
CN(C)C1=NC(=O)/C(=C\c2ccccc2)S1,i,i,i,6.5,i
CC1(C)Cc2c(sc(/N=C/N3CCCC3)c2C#N)C(C)(C)N1,i,i,i,5.1,i
CCCOc1ccc(-c2cc(C(C)=O)c3n(c2=O)CCC3)cc1,nt,i,nt,nt,nt
CCOC(=O)c1cc(C(C)(C)C)nc(SC)c1C#N,i,i,i,6.2,i
O=C(N/C(=C\c1ccc(Br)cc1)c1nc2ccccc2[nH]1)c1ccco1,i,i,i,6.5,i
O=C(N/N=C/c1ccc(O)cc1)c1[nH]c2ccc(Br)cc2c1-c1ccccc1,i,i,i,i,nt
O=c1c2cc3cc(Cl)ccc3nc2ncn1N1CCCCC1,nt,i,nt,nt,nt
COc1cc2c(cc1OC)CN(c1ccc([N+](=O)[O-])cc1Cl)CC2,i,i,i,4.8,i
C[C@H](NC(=O)OCc1ccccc1)P(=O)(O)O,nt,i,nt,nt,nt
NC(CSS(=O)(=O)O)=NCCC12CC3CC(CC(O)(C3)C1)C2,i,i,i,7.5,i
O=C(Nc1nnc(SCC(=O)N2CCCc3ccccc32)s1)c1cccc2ccccc12,i,i,i,i,nt
SMILES,MsrA act,SMARCA2 activ,ABCB6 inh 2,MsrA inh,MsrA inh confirm
Oc1ccc(/C=N/NC(=S)Nc2cccnc2)cc1,i,i,i,7.9,6.2
COC(=O)C1CN(Cc2cn(Cc3ccccc3)nn2)CCS(=O)(=O)N1Cc1ccc(OC)cc1 (stereo not drawn),nt,i,nt,nt,nt
CCOC(=O)[C@@]12CN(C(=O)OC(C)(C)C)CC=C1N(Cc1ccc(OC)cc1)C(=O)[C@H]2CC(=O)NCc1cccs1,nt,i,nt,nt,nt
COc1ccc(-n2c(SCC(=O)N(CC(C)C)CC(C)C)nnc2-c2ccncc2)cc1,nt,i,nt,nt,nt
O=C(N/N=C/c1sc(N2CCOCC2)nc1-c1ccccc1)c1ccc(O)cc1,i,i,i,17,10
O=c1oc2ccccc2c(NCc2ccccc2F)c1[N+](=O)[O-],i,i,i,8.8,7.2
Cc1nn(CCC(=O)NNC(=O)Nc2ccc(Cl)cc2)c(C)c1[N+](=O)[O-],nt,i,nt,nt,nt
CCOC(=O)/C(C#N)=C1/C=CN(c2ccccc2)C=N1,i,i,i,5.6,6.0
CC1=CC(=C(C#N)C#N)C=C(C)N1CCN1CCN(C(=O)Nc2cccc(Cl)c2)CC1,i,i,i,5.0,4.6
N#C/C(=C\C=C\c1ccccc1)C(=O)NCc1cccnc1,i,i,i,7.6,6.8
O=C(O)c1ccc(/C=C(\c2nc3ccccc3[nH]2)c2nc3ccccc3s2)cc1,i,i,i,5.4,5.3
